HCMV inh = qHTS Assay for inhibitors of the human cytomegalovirus (HCMV); HFF cells, HCMV-luciferase reporter, 72 h; active compounds read low; activity change, negative = inhibition, % at 57.5 µM; 410,000 compounds, 4.5% hits; AID 1259415, 2018; in the data active = activity change below about -60%; inconclusive = no clear call, values can overlap the other calls; inactive = above about -39%
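Human foreskin fibroblasts infected with luciferase-reporter HCMV at MOI 1 PFU/cell, compounds at two doses. Luciferase measured 72 h post infection; normalized to buffer-only basal and Salinomycin (10uM) controls.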
Marburg entry inh = qHTS for inhibitors of binding or entry into cells for Marburg Virus | Marburg virus pseudotyped entry inhibition, cell reporter | Potency, µM (doses to about 37.8 µM), for inactives: at the top dose activity change, negative = inhibition, actives largely listed as inhibitors | 300,000 compounds, 1.8% hits | AID 540276, 2011; calls by dose curve; tested in HEK293 cells; also: potency is read from the fitted curve at half-maximal effect
Pf growth 96h = Primary qHTS for delayed death inhibitors of the malarial parasite plastid, 96 hour incubation. Potency, µM (highest dose often 28.7 µM), for inactives: top-dose activity change, negative = inhibition, usual class: inhibitors. 320,000 compounds, 6.9% hits. P. falciparum luciferase reporter growth, 96 h. AID 504834, 2011; also: potency is read from the fitted curve at half-maximal effect
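96 h incubation, 37 C, 5% CO2, of luciferase-reporter P. falciparum-infected RBCs (2% hematocrit, 0.05% parasitemia final) with test compounds; endpoint luminescence.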
LASV entry inh = qHTS for Inhibitors of binding or entry into cells for Lassa Virus; 300,000 compounds, 1.2% hits; Lassa virus pseudotype entry inhibition, cell reporter; Potency, µM (series often up to 37.9 µM), for the others: at the top dose activity change, negative = inhibition, usual class: inhibitors; calls by dose curve; tested in HEK293 cells; also: potency is read from the fitted curve at half-maximal effect; nearly all actives have a fitted effect of over 50% in size
Pf growth 48h = Primary qHTS for delayed death inhibitors of the malarial parasite plastid, 48 hour incubation. Potency, µM (doses to about 28.7 µM), inactives show at the highest dose activity change, negative = inhibition, most hits filed as inhibitors. 310,000 compounds, 5.9% hits. P. falciparum luciferase growth in erythrocytes, 48 h; also: potency is read from the fitted curve at half-maximal effect
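Firefly luciferase activity from engineered P. falciparum reports growth; inhibitors lower the luminescent signal. Cultures contained 2% hematocrit erythrocytes at 0.1% final parasitemia.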
HCV inhibitor = qHTS Assay for Inhibitors of Hepatitis C Virus (HCV); Huh7.5.1 HCVcc-Cre infection, luciferase reporter, 44 h; 340,000 compounds, 3.4% hits; Potency, µM (doses to about 41.8 µM), without a hit: at the highest dose activity change, negative = inhibition, usual class: inhibitors; AID 651820, 2012; also: potency is read from the fitted curve at half-maximal effect
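Seed cells (1,000/well) for 4 h; treat with compound and infect with HCVcc-Cre, moi about 0.5. Incubate 44 h, then detect luciferase activity.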
* = called active by the depositor; ? = inconclusive; · = not tested or not shown; ! = not active in a repeat; [ ] = dose if it differs, or a comment. In the library only some 14% were active in any assay of this set; here they are far more common. Unless noted, calls follow the shape of the dose curve; as a rule, active = well fitted inhibition curve with a large enough effect; inconclusive = small, poorly fitted or top-dose-only effect, or another doubt; inactive = no such curve, though single readings can be large or run the other way. % is scaled to controls: 0 for no effect and ±100 for the full control effect.

SMILES	HCMV inh	Marburg entry inh	Pf growth 96h	LASV entry inh	Pf growth 48h	HCV inhibitor
CCCCC(=O)N1CCN(c2nc(-c3ccc(F)cc3)cs2)CC1	-8.9	2.9%	?	3.2%	8.9%	?
O=C(CN1C(=O)NC2(CCCC2)C1=O)OCCOc1ccc(Cl)cc1Cl	-33.1	16.1%	40.3%	6.0%[46.1 µM]	43.3%	2.3%
CCN(CC)C(=O)CN1CCN(Cc2ccc3c(c2)OCO3)CC1	24.0	-2.9%[46.1 µM]	21.9%	0.0%	8.8%	1.1%
N#CCCn1nc(-c2ccc([N+](=O)[O-])cc2)cc1Nc1ccccc1NC(=O)C(F)(F)F	0.3	?	10.4µM*	-27.0%	10.4µM*	-21.6%
CCN1CCN(c2ccc(S(=O)(=O)N3CCOCC3)cc2N)CC1	-23.6	21.0%	·	-8.3%	·	-4.3%
COc1ccc(CN2CCSCC2)c(OC)c1C	-10.5	-7.7%	?	-10.8%	-15.4%	-0.1%
O=C(Nc1cccc(NC(=O)c2cccs2)c1)c1ccc([N+](=O)[O-])o1	-92.3*	?	3.29µM*	?	11.7µM*	10µM*
C/C(=N\NC(=O)c1cccc(Br)c1)c1ccc(Br)cc1	-26.5	6.4%	65.6%	0.0%	40.3%	?
Cc1ccccc1OCCC(=O)Nc1ccccc1C(=O)N1CCCCC1	-11.2	1.5%	33.7%	8.5%	?	5.1%
COC(=O)c1ccc(NC(=O)CC2C(=O)N(c3cccc(F)c3)C(=O)N2CC(C)C)cc1 (stereo not drawn)	-4.2	-17.4%[46.1 µM]	·	0.3%[46.1 µM]	·	·
CC(=O)NC1C(=O)N(CCc2ccccc2)c2ccc(Br)cc21 (stereo not drawn)	-30.0	?	1.85µM*	8.4%	·	-16.3%
CC1CCN(C(=O)CSc2nc(-c3ccc(F)cc3)cc(C(F)(F)F)n2)CC1	-6.2	16.1%[46.1 µM]	·	12.8%[46.1 µM]	·	·
CCOc1cccc(-c2nnc3n2N=C(c2cc(OC)ccc2OC)CS3)c1	15.7	-6.7%	11.7µM*	-9.2%	11.7µM*	11.2µM*
CCCCC(CC)C(=O)Nc1cc(C(=O)NCCC)ccc1N1CCC2(CC1)CC(c1cccc(Br)c1)=NO2 (stereo not drawn)	-15.5	·	2.62µM*	·	3.7µM*	8.7%
O=C(Nc1nc2c(cc3c4c(cccc42)CC3)s1)c1ccccc1Cl	?	?	-89.4%	?	-12.4%	6.31µM*
CC(=O)c1cccc(NS(=O)(=O)c2ccc(N/C=C/C(=O)c3ccc(F)cc3)cc2)c1	?	-60.8%	?	?	?	11.2µM*
O=C(Nc1ccc2oc(-c3cc(Br)ccc3Cl)nc2c1)c1ccc2ccccc2c1	-93.5*	·	·	1.1%[46.1 µM]	·	·
O=C(Cc1ccccc1[N+](=O)[O-])Nc1ccccc1C(=O)N1CCOCC1	23.9	18.5%[46.1 µM]	21.6%	10µM*	48.6%	-6.4%
COc1ccccc1NC(=O)CN1C(=O)C(c2ccc(F)cc2)=NC12CCCCC2	-38.9	10.6%[46.1 µM]	·	-9.9%[46.1 µM]	·	·
Cc1cc(C(=O)N/N=C/c2cccc([N+](=O)[O-])c2)c(C)n1-c1ccccc1	-22.5	?	?	-1.3%	?	?
Cn1c(=O)n(CCc2ccccc2)c(=O)c2c1nc1n2CCCN1Cc1ccccc1	15.7	?	-26.5%	15.8µM*	?	15.8%
O=C1NC(=O)N(c2ccc3c(c2)OCO3)C(=O)/C1=C\c1ccc(N2CCCCC2)o1	-66.3*	-13.8%	-21.7%	-9.8%	-6.4%	0.6%
Cc1nn(-c2cc(N3CCCCCC3)ccc2[N+](=O)[O-])c(=O)c2ccccc12	-32.0	-26.8%	·	?	?	12.6µM*
NC(N)=N/N=C/c1ccc(Cl)cc1Cl	-3.2	3.16µM*	?	?	?	?
Cc1ccc(-n2ncc3c2CC(C)(C)CC3NC(=O)CCCN2CCCC2=O)cc1 (stereo not drawn)	25.7	·	?	·	-19.0%	3.4%
SMILES	HCMV inh	Marburg entry inh	Pf growth 96h	LASV entry inh	Pf growth 48h	HCV inhibitor
Cc1ccc(Cl)cc1N1CCN(C(c2cccnc2)c2nnnn2C2CCCCC2)CC1 (stereo not drawn)	-38.6	14.6µM*!	67.5%	?	?	10.8%
O=C(O)c1cccc2c1C(=O)c1ccc(-c3ccc(F)cc3OCc3ccccc3)cc1S2(=O)=O	·	·	?	·	?	-6.4%[8.37 µM]
Cc1[nH]nc2c1C1(C(=O)N(Cc3ccc(Cl)cc3)c3ccccc31)C(C#N)=C(N)O2 (stereo not drawn)	-69.7*	-23.9%	33.9%	-14.8%	13.1µM*	-7.4%
Cc1cccc(-c2noc(-c3ccc(N4CCCC4)c([N+](=O)[O-])c3)n2)c1	-74.2*	?	·	-6.2%[46.1 µM]	·	·
COc1ccc(CNC(=O)Cc2c(C)c3c(cc(C)c4c(C)coc43)oc2=O)cc1OC	-18.0	7.9%[46.1 µM]	·	7.9%[46.1 µM]	·	·
O=C(CCSCc1cnn(-c2ccccc2)c1-n1cccc1)NCc1ccc(Cl)cc1	-18.2	-7.7%[46.1 µM]	·	17.8%[46.1 µM]	·	·
Cc1cccc(C)c1NC(=O)C1CC2CCC1C2 (stereo not drawn)	2.6	-2.2%[46.1 µM]	·	9.6%[46.1 µM]	·	13.5%
COc1ccc(NC(=O)C(c2ccc(C#N)cc2)n2c(=O)c(-c3ccco3)nc3ccccc32)cc1 (stereo not drawn)	23.4	·	·	·	·	·
Cc1ccc(CCNC(=O)CCCn2c(=O)c3ccccc3n(Cc3ccccc3C)c2=O)cc1	-13.2	-11.7%[46.1 µM]	·	-26.7%[46.1 µM]	·	·
CCOc1ccccc1/C=N/NC(=O)c1c(C)nc2ccc(Br)cn12	6.7	·	-85.3%	·	19.6%	-22.4%
COc1ccccc1N=C(C)C1=C(O)CC(c2ccccc2)CC1=O (stereo not drawn)	-83.5*	?	?	?	0.7%	?
COc1cc(-n2nc(C)c3c2OC(N)=C(C#N)C3c2ccccc2)c(Cl)c(Br)c1O (stereo not drawn)	·	-54.4%	-26.3%	-0.4%	-10.9%	?
FC(F)Sc1nc(-c2ccccc2)c(-c2ccccc2)n1C(F)F	83.5	-4.1%	3.29µM*	-0.3%	-3.3%	2.0%
COc1cc2sc(-c3ccc(S(C)(=O)=O)cc3)c(-c3ccc4c(c3)OCO4)c2cc1OC	-27.5	·	·	·	·	2.82µM*
COc1ccccc1NS(=O)(=O)c1ccc(N/N=C/C=C/c2ccccc2[N+](=O)[O-])c([N+](=O)[O-])c1	-27.7	-18.5%	?	19.8%	?	33.7%
Cc1ccc(Cn2c(C)c3cnn(CC(=O)O)c(=O)c3c2C)cc1	31.0	8.1%[46.1 µM]	·	4.2%[46.1 µM]	·	·
CCOc1ccccc1CNC(=O)CCCN1C(=O)COc2ccc(C)cc21	-13.9	12.7%[46.1 µM]	·	-6.2%[46.1 µM]	·	·
CC1(C)c2ssc(=S)c2-c2ccccc2N1C(=O)CSC1=NCCS1	-33.5	?	11.4%	-19.5%	?	?
COc1ccc(/C=C/C(=O)c2cc(F)ccc2OC(=O)c2ccccc2)cc1OC	-96.6*	?	·	?	·	?
COc1cccc(-c2cnc3c(NC(C)=O)cc(-c4ccc(C(=O)N5CCOCC5)cc4)cn23)c1	48.1	·	·	·	·	·
Cc1ccc(C(=O)NCc2ccncc2)cc1S(=O)(=O)Nc1cccc(C)c1C	17.3	·	-15.4%	·	-23.7%	?
Cc1ccc(NC(C(=O)c2ccccc2)c2ccccc2)cc1 (stereo not drawn)	-99.5*	?	·	?	·	-1.5%
O=C(CSc1nc(=O)n(CCN2CCOCC2)c2c1CCC2)Nc1ccc(OC(F)(F)F)cc1	-60.0*	-23.8%[46.1 µM]	-31.9%	-6.0%	10.4µM*	?
CCOc1ccc(CCNCc2c(C(=O)O)c(C)n(Cc3ccccc3F)c2C)cc1	6.0	10.5%[46.1 µM]	·	0.0%[46.1 µM]	·	·
